From PubChem BioAssay (EPA / NIEHS) come the findings set out here.

As a reminder, the AC50 is the concentration giving half of the maximal activity seen.

“And” between values parts separate entries of the source, which are not always exact repeats. Identical values can stand only once. Inconclusive results are not listed. The source made the active and inactive calls. How the source made its calls, unless noted: active means hit-call score of the fitted dose curve at least 0.9, where 1 is the maximum; inactive means score below 0.9.

Read-out in assay [1]: Pyruvate Dehydrogenase Kinase 4 (PDK4), PDK4 (gene 5166)
The experiment in a line: LTEA_HepaRG_PDK4: Life Technologies and Expression Analysis (LTEA) Assay for Pyruvate Dehydrogenase Kinase 4 (PDK4) using HepaRG (AID 2283525). Particulars: mRNA level, 48 h; actives raise or lower the signal. In a few lines: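 Readout is qRT-PCR of PDK4 transcript, normalized to three housekeeping genes, with bidirectional fitting against 0.5% DMSO vehicle. Differentiated HepaRG cells were treated 48 h in serum-free induction medium, duplicate wells, eight-point half-log series topping at 100 uM.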

Read-out in assay [2]: NAD(P)H dehydrogenase [quinone] 1 (NQO1), NQO1 (gene 1728)
In words: LTEA_HepaRG_NQO1: Life Technologies and Expression Analysis (LTEA) Assay for NAD(P)H dehydrogenase [quinone] 1 (NQO1) using HepaRG (AID 2283526). Particulars: mRNA level, 48 h; actives raise or lower the signal. In a few lines: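 Transcript induction or suppression is quantified by qRT-PCR in human HepaRG liver cells dosed for 48 hours. Eight half-log concentrations topping at 100 uM are used, with 0.5% DMSO as vehicle and baseline.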

Read-out in assay [3]: succinate dehydrogenase complex iron sulfur subunit B (SDHB), SDHB (gene 6390)
In words: LTEA_HepaRG_SDHB: Life Technologies and Expression Analysis (LTEA) Assay for succinate dehydrogenase complex iron sulfur subunit B (SDHB) using HepaRG (AID 2283528). Particulars: mRNA level, 48 h; actives raise or lower the signal. In a few lines: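 Readout is SDHB transcript level by qRT-PCR, normalised to three housekeeping genes and fitted bidirectionally against 0.5% DMSO vehicle. Human HepaRG cells were treated for 48 h at up to 100 uM.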

Read-out in assay [4]: Signal transducer and activator of transcription 3 (Homo sapiens) (UniProt P40763)
In words: LTEA_HepaRG_STAT3: Life Technologies and Expression Analysis (LTEA) Assay for Signal transducer and activator of transcription (STAT3) using HepaRG (AID 2283529). Particulars: mRNA level, 48 h; actives raise or lower the signal. In a few lines:
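STAT3 transcript quantified by qRT-PCR against three housekeeping genes (ACTB, GAPDH, POLR2A), fitted both directions relative to DMSO. HepaRG cultures exposed 48 h to eight half-log concentrations, top 100 uM, 0.5% DMSO, serum-free induction medium.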

Read-out in assay [5]: solute carrier (SLCO1B1), SLCO1B1 (gene 10599)
In words: LTEA_HepaRG_SLCO1B1: Life Technologies and Expression Analysis (LTEA) Assay for solute carrier (SLCO1B1) using HepaRG (AID 2283530). Particulars: mRNA level, 48 h; actives raise or lower the signal. In a few lines:
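Human HepaRG cultures treated for 48 h with an eight-concentration half-log series topping at 100 uM; SLCO1B1 measured by qRT-PCR and fitted bidirectionally relative to DMSO.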

Read-out in assay [6]: sulfotransferase 2A1 (SULT2A1), SULT2A1 (gene 6822)
In words: LTEA_HepaRG_SULT2A1: Life Technologies and Expression Analysis (LTEA) Assay for sulfotransferase 2A1 (SULT2A1) using HepaRG (AID 2283531). The following applies: mRNA level, 48 h; actives raise or lower the signal. In a few lines:
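Gene-expression endpoint in a human liver cell line: SULT2A1 mRNA change after 48 h chemical treatment, curves fitted in both directions relative to 0.5% DMSO vehicle. Concentrations spanned eight half-log steps from 100 uM.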

Read-out in assay [7]: Transforming Growth Factor (TGFA), TGFA (gene 7039)
The experiment in a line: LTEA_HepaRG_TGFA: Life Technologies and Expression Analysis (LTEA) Assay for Transforming Growth Factor (TGFA) using HepaRG (AID 2283532). Particulars: mRNA level, 48 h; actives raise or lower the signal. In a few lines:
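TGFA transcript quantified by qRT-PCR (Fluidigm arrays) against three housekeeping genes, after 48 hours chemical treatment of HepaRG cells. Top concentration 100 uM with half-log dilutions, 8 points, duplicates, 0.5% DMSO.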

Read-out in assay [8]: Transforming Growth Factor (TGFB1), TGFB1 (gene 7040)
In words: LTEA_HepaRG_TGFB1: Life Technologies and Expression Analysis (LTEA) Assay for Transforming Growth Factor (TGFB1) Transporter using HepaRG (AID 2283533). The following applies: mRNA level, 48 h; actives raise or lower the signal. In a few lines:
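Eight-point concentration-response (max 100 uM, half-log) in HepaRG under serum-free induction conditions, 48 h. TGFB1 mRNA by qRT-PCR, housekeeping-normalized.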

Read-out in another assay: TIMP1, TIMP1 (gene 7076)
In words: LTEA_HepaRG_TIMP1: Life Technologies and Expression Analysis (LTEA) Assay for TIMP1 using HepaRG (AID 2283534).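 On outcome: TaqMan qRT-PCR signal normalized to ACTB GAPDH and POLR2A housekeeping genes.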 Particulars: mRNA level, 48 h; actives raise or lower the signal. In a few lines:
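TIMP1 induction or repression in HepaRG cells after 48 h chemical exposure (eight concentrations, highest 100 uM), assessed by normalized qRT-PCR with bidirectional fitting to DMSO controls.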

Read-out in assay [9]: Tumor necrosis factor receptor 1 (TNFRSF1A), TNFRSF1A (gene 7132)
The experiment in a line: LTEA_HepaRG_TNFRSF1A: Life Technologies and Expression Analysis (LTEA) Assay for Tumor necrosis factor receptor 1 (TNFRSF1A) using HepaRG (AID 2283535). The following applies: mRNA level, 48 h; actives raise or lower the signal. In a few lines:
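Assay uses 48 h chemical treatment of differentiated HepaRG monolayers, tested in duplicate at eight concentrations from 100 uM downward in 0.5% DMSO. mRNA is normalized to ACTB, GAPDH and POLR2A, with induction or suppression fitted relative to vehicle.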

Read-out in assay [10]: Thyroid Hormone Responsive (THRSP), THRSP (gene 7069)
In words: LTEA_HepaRG_THRSP: Life Technologies and Expression Analysis (LTEA) Assay for Thyroid Hormone Responsive (THRSP) using HepaRG (AID 2283536). Particulars: mRNA level, 48 h; actives raise or lower the signal. In a few lines:
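THRSP transcript quantified by Fluidigm qRT-PCR against three housekeeping genes after 48 h chemical exposure of HepaRG cells in serum-free induction medium; eight-point half-log series, top 100 uM, 0.5% DMSO vehicle, duplicate wells.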

Read-out in assay [11]: Cellular tumor antigen p53 (Homo sapiens) (UniProt P04637)
In words: LTEA_HepaRG_TP53: Life Technologies and Expression Analysis (LTEA) Assay for Tumor Protein P53 (TP53) using HepaRG (AID 2283537). Particulars: mRNA level, 48 h; actives raise or lower the signal. In a few lines:
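Read-out is TP53 transcript level by microfluidic qRT-PCR, normalised to three housekeeping genes and fitted bidirectionally against DMSO. Human HepaRG cells received compounds for 48 h, highest concentration 100 uM.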

Read-out in assay [12]: UDP glucuronosyltransferase (UGT1A1), UGT1A1 (gene 54658)
In words: LTEA_HepaRG_UGT1A1: Life Technologies and Expression Analysis (LTEA) Assay for UDP glucuronosyltransferase (UGT1A1) using HepaRG (AID 2283538). The following applies: mRNA level, 48 h; actives raise or lower the signal. In a few lines: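 Cells are plated, cultured 48 h, switched to serum-free induction medium, then dosed 48 h at eight concentrations (max 100 uM, 0.5% DMSO). RNA is isolated and UGT1A1 expression measured by qRT-PCR; changes versus DMSO are fitted in both directions.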

Read-out in assay [13]: UDP glucuronosyltransferase (UGT1A6), UGT1A6 (gene 54578)
The experiment in a line: LTEA_HepaRG_UGT1A6: Life Technologies and Expression Analysis (LTEA) Assay for UDP glucuronosyltransferase (UGT1A6) using HepaRG (AID 2283539). The following applies: mRNA level, 48 h; actives raise or lower the signal. In a few lines: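 Measures mRNA change in HepaRG hepatic cells exposed 48 h to chemicals (eight-point, maximum 100 uM, 0.5% DMSO vehicle) in serum-free induction medium. Expression normalized to endogenous controls; DMSO served as negative control and baseline.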

Read-out in assay [14]: X-box binding protein 1 (XBP1), XBP1 (gene 7494)
The experiment in a line: LTEA_HepaRG_XBP1: Life Technologies and Expression Analysis (LTEA) Assay for X-box binding protein 1 (XBP1) using HepaRG (AID 2283540). The following applies: mRNA level, 48 h; actives raise or lower the signal. In a few lines:
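Eight concentrations (half-log, highest 100 uM, 0.5% DMSO) tested in duplicate on HepaRG cells over 48 h in serum-free induction medium; qRT-PCR of XBP1 normalised to ACTB, GAPDH, POLR2A.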

Assay [15] in a line: LTEA_HepaRG_LDH_cytotoxicity: Cytotoxicity Assessment in the Life Technologies and Expression Analysis (LTEA) Assay (AID 2283563; active means hit-call score of the fitted dose curve at least 0.9, where 1 is the maximum;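 on AC50: LDH activity released into spent culture medium as a marker of cell death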). In a few lines: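 Spent-medium LDH after 48 h chemical exposure of HepaRG cells in serum-free induction medium; eight concentrations, half-log dilutions from 100 uM, duplicate wells, fitted upward relative to 0.5% DMSO.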
The nature of assay [16]: TOX21_p53_BLA_p2_viability: Viability Assessment in the Tox21 HCT-116 p53 Agonism Beta-lactamase Assay, Phase 2 (AID 2283591; active means hit-call score of the fitted dose curve at least 0.9, where 1 is the maximum;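 further: compound exposure lasted 16 h at 37 °C; actives lower the ATP signal meaning cytotoxicity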). In a few lines:
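Cytotoxicity readout: CellTiter-Glo ATP luminescence, 30 min at room temperature, after the beta-lactamase read. Cells were HCT116 exposed 16 h at 37C to compounds pin-transferred at 217-fold dilution from DMSO stocks.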

Assay [17] has as its target Cellular tumor antigen p53 (Homo sapiens) (UniProt P04637). The experiment in a line: TOX21_p53_BLA_p2_ratio: Tox21 HCT-116 p53 Agonism Beta-lactamase Assay, Ratio, Phase 2 (AID 2283592; active means hit-call score of the fitted dose curve at least 0.9, where 1 is the maximum). In a few lines:
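DMSO-normalized, positive-direction endpoint derived from the 460 nm/530 nm FRET ratio in HCT116 p53 beta-lactamase reporter cells exposed 16 h at 37C and loaded with CCF4-AM for 2 h.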

Assay [18] is described as follows: ATG_XTT_Cytotoxicity: Cytotoxicity Assessment in the Attagene TRANS-FACTORIAL HepG2 Assay (AID 2283584; active means hit-call score of the fitted dose curve at least 0.9, where 1 is the maximum;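 on AC50: XTT signal for cell number as viability in transfected HepG2 cells; cells exposed to compound for 24 h before reading; active means loss of viability signal versus DMSO baseline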). In a few lines: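 24 h chemical exposure of reporter-transfected HepG2; XTT signal loss vs DMSO indicates cytotoxicity.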

Chain of Signal transducer and activator of transcription 3 (Homo sapiens) (P40763 whole entry, looked up): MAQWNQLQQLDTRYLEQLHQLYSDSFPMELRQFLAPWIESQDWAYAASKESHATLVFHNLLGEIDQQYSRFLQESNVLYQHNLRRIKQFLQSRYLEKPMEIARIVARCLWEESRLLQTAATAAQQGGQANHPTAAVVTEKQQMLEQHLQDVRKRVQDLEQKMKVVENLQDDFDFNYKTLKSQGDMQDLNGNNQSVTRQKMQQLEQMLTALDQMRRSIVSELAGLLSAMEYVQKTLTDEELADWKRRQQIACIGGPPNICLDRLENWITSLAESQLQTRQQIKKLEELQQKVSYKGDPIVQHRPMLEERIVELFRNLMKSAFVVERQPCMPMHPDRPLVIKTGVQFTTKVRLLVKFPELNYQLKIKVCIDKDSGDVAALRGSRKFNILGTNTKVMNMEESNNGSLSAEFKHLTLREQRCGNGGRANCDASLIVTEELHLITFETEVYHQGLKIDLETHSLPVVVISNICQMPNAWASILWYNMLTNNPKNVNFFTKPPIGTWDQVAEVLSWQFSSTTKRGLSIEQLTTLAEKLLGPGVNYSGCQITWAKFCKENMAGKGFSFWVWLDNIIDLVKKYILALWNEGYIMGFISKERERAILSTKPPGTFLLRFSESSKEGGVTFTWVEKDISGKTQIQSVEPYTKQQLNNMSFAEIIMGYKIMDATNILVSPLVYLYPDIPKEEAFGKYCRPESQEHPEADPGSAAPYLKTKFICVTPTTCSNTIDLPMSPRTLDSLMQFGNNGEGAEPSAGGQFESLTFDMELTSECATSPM
Chain of Cellular tumor antigen p53 (Homo sapiens) (P04637 whole entry, looked up): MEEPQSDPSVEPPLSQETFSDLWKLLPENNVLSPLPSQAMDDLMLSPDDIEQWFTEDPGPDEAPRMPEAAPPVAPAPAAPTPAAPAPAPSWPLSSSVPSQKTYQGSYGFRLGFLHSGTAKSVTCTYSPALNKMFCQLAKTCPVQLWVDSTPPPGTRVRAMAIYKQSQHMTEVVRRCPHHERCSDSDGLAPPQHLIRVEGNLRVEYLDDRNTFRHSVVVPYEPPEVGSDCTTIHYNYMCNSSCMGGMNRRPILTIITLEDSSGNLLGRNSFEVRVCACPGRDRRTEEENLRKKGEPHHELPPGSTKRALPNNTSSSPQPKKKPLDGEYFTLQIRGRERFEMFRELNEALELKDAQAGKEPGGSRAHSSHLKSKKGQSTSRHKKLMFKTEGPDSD

As for `CCc1nn(C2CCCCC2)c2cc(C3(C#N)CCC(C(=O)O)CC3)ccc12` (stereo not drawn), the AC50 is 33.6 µM (active) in [1]; 56.2 µM (active) in [5]; 80.4 µM (active) in assay [6]; 65.5 µM (active) in [7]; 33.2 µM (active) in assay [8]; 33.8 µM (active) with TIMP1, TIMP1 (gene 7076). Also, the AC50 is 79.3 µM (active) in assay [10], 50 µM (active) in assay [11], 11.8 µM (active) in [12] and 46.3 µM (active) in [17]. For the same compound, the compound was classed as inactive in assay [2], in assay [3], in assay [4], in [9], in [13] and in assay [14]. The compound was classed as inactive in [15] and in assay [16].

As for `CCC(=C(c1ccc(O)cc1)c1ccc(OCCN(C)C)cc1)c1ccccc1`, the call in assay [1], in assay [2], in assay [3], in assay [4], in assay [5] and in [7] was inactive. In addition, the outcome is “inactive” with TIMP1, TIMP1 (gene 7076); “inactive” in assay [9]; “inactive” in assay [10]; “inactive” in [12]; “inactive” in [13]; “inactive” in [14]. Also, the AC50 is 85.5 µM (active) in [6]; 97.5 µM (active) in assay [8]; 80.5 µM (active) in assay [15]; 18.4 µM (active) and 34.2 µM (active) and 6.67 µM (active) in assay [18].

For the compound `CC(O)CO` (stereo not drawn), the call in assay [1], in [2], in [3], in assay [4], in assay [5] and in assay [6] was inactive. Moreover, the outcome in [7] was “inactive”; in assay [8], “inactive”; with TIMP1, TIMP1 (gene 7076) it was “inactive”; in assay [9], “inactive”; in [10], “inactive”; in assay [11], “inactive”. Also, the result in assay [12], in assay [13], in assay [14], in assay [16] and in assay [17] was inactive.

On to `CC1=C(/C=C/C(C)=C/C=C/C(C)=C/C(=O)O)C(C)(C)CCC1`, for which the AC50 is 33.8 µM (active) in assay [1]; 11 µM (active) in assay [2]; 1.09 µM (active) in assay [3]; 11.5 µM (active) in assay [5]; 0.812 µM (active) in assay [6]; 13 µM (active) in assay [12]. The AC50 in assay [13] was 16.9 µM (active). The outcome in [4] was “inactive”; in [7], “inactive”; in assay [8] it was “inactive”; with TIMP1, TIMP1 (gene 7076), “inactive”; in [9] it was “inactive”; in assay [10], “inactive”. Further, the compound was classed as inactive in assay [11], in assay [14], in [15], in assay [18] and in assay [17].

With `O=C1OC2(c3ccccc31)c1cc(Br)c(O)c(Br)c1Oc1c2cc(Br)c(O)c1Br`, the compound was called inactive in [18] and in [16].

With `CCC(C)(C)C1CCC(O)CC1` (stereo not drawn), the compound was called inactive in assay [1], in [2], in [3], in [4], in [5] and in [6]. Also, the outcome was “inactive” in assay [7]; “inactive” in assay [8]; “inactive” with TIMP1, TIMP1 (gene 7076); “inactive” in assay [9]; “inactive” in assay [10]; “inactive” in assay [11]. In addition, the compound was classed as inactive in [12], in [13], in assay [14], in assay [15], in assay [18] and in [17].

For the compound `O=c1c(-c2ccc(O)cc2)coc2cc(O)ccc12`, the call in assay [1], in assay [2], in assay [3], in assay [4], in assay [5] and in [6] was inactive. Besides, the outcome was “inactive” in assay [7]; “inactive” in [8]; “inactive” with TIMP1, TIMP1 (gene 7076); “inactive” in [9]; “inactive” in [10]; “inactive” in [11]. Further, the outcome in assay [12], in assay [13], in assay [14], in [15], in [18] and in assay [16] was inactive. Also, in assay [17], the outcome was inactive.
